Screening results: PubChem BioAssay, National Center for Advancing Translational Sciences (NCATS)
Hits are enriched below; roughly 4.1% of the tested compounds scored in any of these assays.
AmpC detergent: AmpC beta-lactamase inhibition with detergent present; P00811; AmpC hydrolysis of nitrocefin, absorbance 480 nm, 0.01% Triton; actives 0.041% (n = 370,000); Potency, µM (doses to about 114 µM), for inactives: at the highest dose activity change, negative = inhibition, actives largely listed as inhibitors;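 further: 0% = no-compound wells and -100% = no-enzyme wells; nearly all actives have a fitted effect of over 25% in size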
Target sequence (P00811 whole entry, looked up): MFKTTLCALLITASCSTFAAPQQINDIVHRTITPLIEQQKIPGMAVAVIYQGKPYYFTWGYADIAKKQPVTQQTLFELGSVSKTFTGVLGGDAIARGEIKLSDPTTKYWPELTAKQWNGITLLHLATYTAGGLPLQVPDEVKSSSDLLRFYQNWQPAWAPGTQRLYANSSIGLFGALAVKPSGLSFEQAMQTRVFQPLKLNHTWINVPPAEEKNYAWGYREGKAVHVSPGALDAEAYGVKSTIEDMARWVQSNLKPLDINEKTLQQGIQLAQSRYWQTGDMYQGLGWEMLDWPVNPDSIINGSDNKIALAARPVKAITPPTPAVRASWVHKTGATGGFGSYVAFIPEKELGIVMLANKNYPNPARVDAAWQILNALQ
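20 mM phosphate pH 7.0 + 0.01% (detergent screen) or 0.0001% Triton X-100; 5.3 nM AmpC reagent; cpd preinc 15 min RT; nitrocefin (800 uM stock) to start; A480 q20 s × 4 min; Activity was normalised to no-enzyme and no-compound control wells.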
FMDV antiviral: blocks foot and mouth disease virus; Potency, µM (highest dose often 57.9 µM), for inactives: at the highest dose activity change, negative = inhibition, hits mostly inhibitors; AID 1159524; FMDV antiviral cell-based qHTS; actives 1.2% (n = 410,000); calls by dose curve; tested in HEK293T cells; further: read-out not given here; nearly all actives have a fitted effect of over 45% in size
AmpC inh no detg: blocks E. coli AmpC beta-lactamase in detergent-free assay | AmpC nitrocefin hydrolysis, absorbance 480 nm, 0.0001% Triton | Potency, µM (highest dose often 57.1 µM), for inactives: top-dose activity change, negative = inhibition, hits mostly inhibitors | actives 0.52% (n = 330,000) | AID 485341;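 further: plate controls were no compound for no effect and no enzyme for full effect; nearly all actives have a fitted effect of over 20% in size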
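20 mM phosphate pH 7.0 + 0.01% (detergent screen) or 0.0001% Triton X-100; 5.3 nM AmpC reagent; cpd preinc 15 min RT; nitrocefin (800 uM stock) to start; A480 q20 s × 4 min; Activity was normalised to no-enzyme and no-compound control wells.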
Sm TGR block: inhibitors of Schistosoma mansoni thioredoxin glutathione reductase | Q962Y6 | purified TGR, DTNB reduction, TNB absorbance 405 nm | Potency, µM (series often up to 114 µM), inactives show at the highest dose activity change, negative = inhibition, usual class: inhibitors | actives 3% (n = 360,000) | AID 485364; further: nearly all actives have a fitted effect of over 60% in size
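First, TGR (20 nM dispensed) and NADPH were mixed with compound. Second, a 15 min room-temperature incubation followed. Third, further NADPH and then DTNB were added to start the reaction. Finally, TNB absorbance was monitored kinetically.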
AMA1-RON2 inh: disrupts binding of P. falciparum AMA1 to RON2 | AlphaScreen AMA1-biotinylated RON2 peptide binding | Potency, µM (highest dose often 58.2 µM), without a hit: at the top dose activity change, negative = inhibition, hits mostly inhibitors | actives 0.2% (n = 360,000);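 further: 0% = vehicle wells and -100% = peptide control; nearly all actives have a fitted effect of over 45% in size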
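AMA1 (3D7) with his tag at 25 nM final met compounds first, then biotinylated RON2 peptide at 25 nM; detection used donor plus acceptor beads, 10 µg/mL apiece, read by AlphaScreen after 30 min at room temperature.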
Active calls of the source: *. Unless noted, the call rests on the fitted dose curve; in most records, active means well fitted curve in the direction sought with a large enough effect; inconclusive means small, poorly fitted or top-dose-only effect, or another doubt; inactive means no such curve, though single readings can be large; an effect the other way counts as inactive or inconclusive. Unless noted, on the % scale 0 is the no-effect control and ±100 the full control effect; potency means the concentration at half of the fitted maximal effect.

How did COc1cccc(-n2c(CN3CCN(Cc4ccccc4)CC3)nc3ccc([N+](=O)[O-])cc3c2=O)c1 do in these assays?
AmpC detergent: -5.5%; AmpC inh no detg: 8.1%; Sm TGR block: -21.9%

What do the screens show for `Cc1cc(C)c(Cc2c(C)nc3c(C(=O)NCc4ccco4)cnn3c2C)c(C)c1`?
AmpC detergent: inconclusive; FMDV antiviral: 17.8µM*; AmpC inh no detg: 24.0%; Sm TGR block: -6.9%; AMA1-RON2 inh: -0.8%

How did O=C(CC1Oc2ccccc2NC1=O)NC1CC1 (stereo not given) do in these assays?
AmpC detergent: -0.4%; AmpC inh no detg: -17.2%; Sm TGR block: 79.4µM*

Results for Cc1cccc2sc(NNC(=O)c3ccc(S(=O)(=O)N4CCc5ccccc5C4)cc3)nc12 ?
AmpC detergent: -8.8%; FMDV antiviral: inconclusive; AmpC inh no detg: 14.1µM*; Sm TGR block: -10.9%; AMA1-RON2 inh: 35.6%

What do the screens show for `Cc1cc(C(=O)CSc2nn(-c3ccccc3)c(=S)s2)c(C)n1Cc1ccco1`?
AmpC detergent: -0.4%; FMDV antiviral: -11.0%; AmpC inh no detg: 28.2µM*; Sm TGR block: -23.2%; AMA1-RON2 inh: 0.7%

What do the screens show for `COc1ccc(N2CC(NC(=O)C3CCCCC3)CC2=O)cc1` (stereo not given)?
AmpC detergent: 1.6%; FMDV antiviral: -17.2%; Sm TGR block: 7.4%

What do the screens show for `Cc1ccccc1NC1=C(Cl)C(=O)OC1OC(=O)c1ccccc1C` (stereo not given)?
AmpC detergent: 20µM*; FMDV antiviral: inconclusive; AmpC inh no detg: 10µM*; Sm TGR block: inconclusive; AMA1-RON2 inh: -8.1%

Results for c1ccc(-n2nnnc2Sc2ncnc3sc4c(c23)CCCC4)cc1 ?
AmpC detergent: inconclusive; FMDV antiviral: 28.2µM*; AmpC inh no detg: -12.7%; Sm TGR block: -22.7%; AMA1-RON2 inh: 12.7%

What do the screens show for `Cc1cc(C)c(NC(=O)COc2ccc3c(C)cc(=O)oc3c2)c(C)c1`?
AmpC detergent: -0.8%; FMDV antiviral: 9.0%; Sm TGR block: -14.3%

How did CCOc1ccc(NC(=O)Cn2cnc3sc(C)c(S(=O)(=O)N4CCN(c5ccccc5OC)CC4)c3c2=O)cc1 do in these assays?
AmpC detergent: 6.9%; FMDV antiviral: 0.0%; Sm TGR block: -2.7%

What do the screens show for `CC1Oc2ccccc2N(Cc2cccc(F)c2)C1=O` (stereo not given)?
AmpC detergent: -5.1%; FMDV antiviral: -5.5%; AmpC inh no detg: -22.4%; Sm TGR block: 89.1µM*; AMA1-RON2 inh: 17.4%

Results for COCCN1CCN(C(=O)c2cnn(-c3nccc(-c4cc5ccccc5o4)n3)c2C2CC2)CC1 ?
FMDV antiviral: -1.3%

Results for COc1ccc(NC(=O)Cc2c[nH]c3ccccc23)cc1S(=O)(=O)N1CCOCC1 ?
AmpC detergent: -2.2%; FMDV antiviral: 41.8%; AmpC inh no detg: -23.1%; Sm TGR block: 16.5%; AMA1-RON2 inh: 0.1%

Results for CCOC(=O)c1ccc(-n2c(CN3CCN(CCO)CC3)nc3ccc([N+](=O)[O-])cc3c2=O)cc1 ?
AmpC detergent: -8.3%; FMDV antiviral: -12.0%; AmpC inh no detg: -1.6%; Sm TGR block: 35.5µM*; AMA1-RON2 inh: 4.9%

Results for CN(C)S(=O)(=O)c1cccc(NC(=O)c2ccc(S(=O)(=O)N3CCCCC3)cc2)c1 ?
AmpC detergent: inconclusive; FMDV antiviral: -29.1%; AmpC inh no detg: -34.4%; Sm TGR block: 6.1%; AMA1-RON2 inh: -8.5%

Results for COc1cccc(CC2(CO)CCCN(Cc3ccc(-c4ccco4)cc3)C2)c1 (stereo not given) ?
AmpC detergent: 6.5%; FMDV antiviral: -12.9%; AmpC inh no detg: 18.0%; Sm TGR block: 17.8µM*; AMA1-RON2 inh: -26.8%

What do the screens show for `O=C(c1ccco1)N1CCN(Cc2c(Cl)cccc2Cl)CC1`?
AmpC detergent: -16.4%; FMDV antiviral: 0.0%; AmpC inh no detg: 1.6%; Sm TGR block: -11.1%; AMA1-RON2 inh: -1.2%

Results for Cc1ccc2cc(COC(=O)c3ccco3)c(=O)[nH]c2c1 ?
AmpC detergent: -1.3%; FMDV antiviral: -10.5%; AmpC inh no detg: -28.8%; Sm TGR block: 44.7µM*; AMA1-RON2 inh: -0.3%

Results for Cc1ccc(C(=O)O)cc1NC(=S)NC(=O)C(c1ccccc1)c1ccccc1 ?
AmpC detergent: -3.2%; FMDV antiviral: -3.2%; AmpC inh no detg: -32.7%; Sm TGR block: 56.2µM*; AMA1-RON2 inh: 22.0%

How did CCOC(=O)c1c(CC(C)C)csc1NC(=O)COC(=O)c1cnc(C)cn1 do in these assays?
FMDV antiviral: 5.3%; AMA1-RON2 inh: -0.7%

What do the screens show for `O=C1N=C(N2CCN(c3ccccc3)CC2)S/C1=C\c1ccco1`?
AmpC detergent: -7.0%; FMDV antiviral: 0.5%; AmpC inh no detg: 3.8%; Sm TGR block: 22.4µM*; AMA1-RON2 inh: -5.5%

What do the screens show for `Cc1ccc(NC(=O)CCC(=O)c2cccs2)nc1`?
AmpC detergent: inconclusive; FMDV antiviral: 84.4%; AmpC inh no detg: inconclusive; Sm TGR block: 50.1µM*; AMA1-RON2 inh: -1.5%

Results for N=C1C=CC=C2C1=NC1(CCCCC1)N2O ?
AmpC detergent: -1.2%; AmpC inh no detg: -27.2%; Sm TGR block: 20µM*; AMA1-RON2 inh: -16.4%

What do the screens show for `O=C(O)c1ccc2c(c1)C(=O)N([C@H](Cc1ccc(C(F)(F)F)cc1)C(=O)O)C2=O`?
AmpC detergent: -7.5%; AmpC inh no detg: -19.8%; Sm TGR block: -1.2%

How did COc1cc(/C=C2\C(=O)ON=C2c2ccc(Cl)cc2)ccc1O do in these assays?
FMDV antiviral: 25.1µM*; AMA1-RON2 inh: -19.7%

What do the screens show for `Cc1cccc2sc(NNC(=O)c3ccc(S(=O)(=O)N4CCCC(C)C4)cc3)nc12` (stereo not given)?
AmpC detergent: inconclusive; FMDV antiviral: 10µM*; AmpC inh no detg: -26.8%; Sm TGR block: -16.9%; AMA1-RON2 inh: 51.9%

What do the screens show for `COc1ccc2c3c([nH]c2c1)C(C)NCC3` (stereo not given)?
AmpC detergent: 5.7%; FMDV antiviral: -22.6%; AmpC inh no detg: -32.9%; Sm TGR block: 11.2µM*; AMA1-RON2 inh: -22.1%

What do the screens show for `O=C(Nc1ccccn1)c1onc2c1CCCC2`?
AmpC detergent: -17.3%; FMDV antiviral: 14.1µM*; AmpC inh no detg: -15.5%; Sm TGR block: -3.4%; AMA1-RON2 inh: -1.8%

Results for COc1cc(/C=C2/C(=O)NC(=O)N(c3ccc(C)cc3)C2=O)cc(OC)c1OC ?
AmpC detergent: -6.1%; FMDV antiviral: inconclusive; AmpC inh no detg: -45.9%; Sm TGR block: inconclusive; AMA1-RON2 inh: 4.0%

What do the screens show for `COc1ccc(OC)c(NCc2cccn2-c2nnc(N3CCC(C)CC3)s2)c1`?
AmpC detergent: 1.5%; FMDV antiviral: 23.2%; Sm TGR block: 11.5%

Results for COCCNC(=O)Cn1cnc2c(cnn2-c2ccc(OC)cc2)c1=O ?
AmpC detergent: inconclusive; FMDV antiviral: 6.8%; AmpC inh no detg: -10.8%; Sm TGR block: 2.5%; AMA1-RON2 inh: -7.9%

What do the screens show for `CCOC(=O)Cn1c(=O)oc2cc(S(=O)(=O)Nc3ccccc3F)ccc21`?
AmpC detergent: inconclusive; FMDV antiviral: 4.8%; Sm TGR block: 7.3%

How did COc1ccc(NC(=O)c2ccc(S(=O)(=O)C(F)F)cc2)c(OC)c1 do in these assays?
AmpC detergent: 3.3%; FMDV antiviral: -11.2%; AmpC inh no detg: -18.1%; Sm TGR block: -4.0%; AMA1-RON2 inh: 3.0%
